In the supplement of paper PMC8285479 one finds normalised cell viability data, which are given here for 13 compounds.

In this assay the test system is NCI-H1944. Put plainly: normalised cell viability (NPI; 0 = phenylarsine oxide control, 1 = DMSO control) (fraction of DMSO control); NCI-H1944 is a non-small cell lung cancer line; higher = more viable cells (less compound toxicity). The note with it: 6 days.
[1] abbreviates: glucocorticoid arm: hydrocortisone 2.75 uM co-treatment, compound 1 µM.
Setting [2] is: glucocorticoid arm: hydrocortisone 2.75 uM co-treatment, compound 5 µM.
Where [3] appears, read: glucocorticoid arm: hydrocortisone 2.75 uM pre-treated 2 days and continued, compound 1 µM.
The mark [4] stands for this setting: glucocorticoid arm: hydrocortisone 2.75 uM pre-treated 2 days and continued, compound 5 µM.
The mark [5] stands for this setting: glucocorticoid arm: vehicle, compound 1 µM.
[6] abbreviates: glucocorticoid arm: vehicle, compound 5 µM.

Structures can show the parent of a compound that is named as a salt. ± gives the standard deviation of the averaged measurements. The full ranking holds about 1,900 compounds; the median of “normalised cell viability (NPI; 0 = phenylarsine oxide control, 1 = DMSO control)” is about 1, and the lowest 2% start at about 0.039. The entries come from a sample that favours the lowest values as a whole.
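Note: CTB read-out in 384-well plates, triplicate wells, NPI normalised per plate against 1 µM phenylarsine oxide (0) and 0.1% DMSO (1) controls.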

In the case of `C=C1C(=O)O[C@@H](CCC)[C@@H]1C(=O)O` [Butyrolactone 3], the normalised cell viability by setting is: under setting [1], 1 ± 0.013; under setting [2], 1.02 ± 0.015; under setting [3], 0.998 ± 0.013; under setting [4], 1.017 ± 0.0082; under setting [5], 0.996 ± 0.0046; under setting [6], 1.001 ± 0.0075.

Regarding `CCN(CC)Cc1ccc2cc(COC(=O)Nc3ccc(C(=O)NO)cc3)ccc2c1` [Givinostat (ITF2357)], the normalised cell viability runs as follows: under setting [1], 0.726 ± 0.049; under setting [2], 0.00151 ± 0.0022; under setting [3], 1 ± 0.018; under setting [4], 0.0193 ± 0.0045; under setting [5], 0.139 ± 0.006; under setting [6], 0.000221 ± 0.0011.

As to `COc1ccc(Cn2ccc3ccc(C(=O)NO)cc32)cc1`, the normalised cell viability under setting [1] was determined as 0.959 ± 0.041; the normalised cell viability under setting [2] was found to be 1.01 ± 0.029; the normalised cell viability under setting [3] was determined as 0.923 ± 0.12; the normalised cell viability under setting [4] is 1.04 ± 0.04; the normalised cell viability under setting [5] stood at 0.9977 ± 0.004; the normalised cell viability under setting [6] worked out at 1.002 ± 0.0076.

`CCN(CC)CCNC(=O)c1ccc(NC(C)=O)cc1` [N-Acetylprocainamide hydrochloride]: the normalised cell viability came out at 0.9787 ± 0.0049 under setting [1]; 0.974 ± 0.0099 under setting [2]; 0.9943 ± 0.0067 under setting [3]; 0.977 ± 0.027 under setting [4]; 0.9883 ± 0.0038 under setting [5]; 0.9807 ± 0.0087 under setting [6].

In the case of `O=C(/C=C/c1ccc2ccccc2n1)c1ccncc1`, the normalised cell viability was 1.01 ± 0.013 under setting [1]; 1.067 ± 0.0058 under setting [2]; 1.02 ± 0.01 under setting [3]; 1.02 ± 0.015 under setting [4]; 1.01 under setting [5]; 1.01 ± 0.01 under setting [6].

With `NC(Cc1cccc(-c2ccccc2CP(=O)(O)O)c1)C(=O)O` (stereo not drawn) [Phenylbenzene-omega-phosphono-alpha-amino acid], the normalised cell viability is, setting by setting: under setting [1], 0.9963 ± 0.0055; under setting [2], 1.1 ± 0.021; under setting [3], 1.06 ± 0.087; under setting [4], 1.04 ± 0.021; under setting [5], 1.017 ± 0.0058; under setting [6], 1.03 ± 0.01.

In the case of `CC(C)(C)c1ccc(S(=O)(=O)/C=C/C#N)cc1`, the normalised cell viability by setting is: under setting [1], 0.9913 ± 0.008; under setting [2], 0.41 ± 0.055; under setting [3], 0.9847 ± 0.007; under setting [4], 0.9755 ± 0.0021; under setting [5], 0.972 ± 0.0092; under setting [6], 0.00936 ± 0.004.

Turning to `Cc1ccc(S(=O)(=O)C=CC#N)cc1`, the normalised cell viability is 0.979 ± 0.013 under setting [1]; 0.976 ± 0.0056 under setting [2]; 0.9813 ± 0.0023 under setting [3]; 0.997 ± 0.023 under setting [4]; 0.988 ± 0.011 under setting [5]; 0.688 ± 0.081 under setting [6].

Take `CC(/C=C/c1cccc(Oc2ccc(F)cc2)c1)N(O)C(N)=O` (stereo not drawn): the normalised cell viability turned out to be 1.017 ± 0.0058 under setting [1]; 1.07 ± 0.01 under setting [2]; 1.01 ± 0.011 under setting [3]; 1.06 ± 0.014 under setting [4]; 1.02 ± 0.015 under setting [5]; 1.023 ± 0.0058 under setting [6].

On to `O=C(O)[C@@H]1C[C@H](C(=O)O)N1` [cis-Azetidine-2,4-dicarboxylic acid], for which the normalised cell viability worked out at 0.992 ± 0.0044 under setting [1]; 0.97 ± 0.015 under setting [2]; 0.997 ± 0.012 under setting [3]; 1 under setting [4]; 0.9863 ± 0.0029 under setting [5]; 0.976 ± 0.011 under setting [6].

Regarding `OC[C@H]1NC[C@H](O)[C@@H](O)[C@@H]1O` [1-Deoxynojirimycin hydrochloride], the normalised cell viability by setting is: under setting [1], 1.01 ± 0.011; under setting [2], 0.984 ± 0.025; under setting [3], 0.995 ± 0.015; under setting [4], 0.969 ± 0.0066; under setting [5], 1.003 ± 0.0058; under setting [6], 0.991 ± 0.013.

Consider `CN(C)CCC(c1ccc(Cl)cc1)c1ccccn1` (racemic) [(±)-Chlorpheniramine maleate], for which the normalised cell viability under setting [1] was 0.9833 ± 0.0025; the normalised cell viability under setting [2] was determined as 0.985 ± 0.018; the normalised cell viability under setting [3] came to 0.9843 ± 0.0078; the normalised cell viability under setting [4] worked out at 0.991 ± 0.028; the normalised cell viability under setting [5] amounted to 0.9727 ± 0.0021; the normalised cell viability under setting [6] was found to be 0.987 ± 0.0069.

Turning to `OC[C@H]1NC[C@@H](O)[C@@H]1O` [1,4-Dideoxy-1,4-imino-D-arabinitol], the normalised cell viability came out at 0.9993 ± 0.0011 under setting [1]; 0.9807 ± 0.0015 under setting [2]; 0.997 ± 0.014 under setting [3]; 0.976 ± 0.027 under setting [4]; 1.002 ± 0.007 under setting [5]; 0.992 ± 0.012 under setting [6].
